How the values were obtained:
Test in all cases: protein domain microarray probed with biotinylated miRNA; Domain array: 20 mM Tris-HCl pH 7.4, 200 mM KCl, 0.2 mM EDTA, 0.05% NP40, 2 ug/ul heparin, overnight 4 C. ORF array: PBS pH 7.0 with RNase inhibitor, 100 ng RNA; high values mean tight binding
Conditions in all cases: ssRNA
ADARB2(2) = molecular target: T1, ADARB2(2) (Homo sapiens, UniProt Q9NS39)
T1 sequence: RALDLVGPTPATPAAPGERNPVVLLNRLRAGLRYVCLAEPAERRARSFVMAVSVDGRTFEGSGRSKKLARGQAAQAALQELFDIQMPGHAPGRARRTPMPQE

FBP3(1-4) = FBP3(1-4) (Homo sapiens, UniProt Q96I24)
IGF2BP3(3-4) = IGF2BP3(3-4) (Homo sapiens, UniProt O00425)
DGCR8 = molecular target: T2, DGCR8 (Homo sapiens, UniProt Q8WYQ5)
T2 sequence: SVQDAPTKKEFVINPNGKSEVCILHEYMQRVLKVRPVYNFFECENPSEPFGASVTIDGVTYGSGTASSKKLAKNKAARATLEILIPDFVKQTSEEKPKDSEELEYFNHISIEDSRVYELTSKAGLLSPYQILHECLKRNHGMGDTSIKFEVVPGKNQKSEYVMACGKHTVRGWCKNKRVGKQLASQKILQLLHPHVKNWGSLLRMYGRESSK

QKI = molecular target: T3, QKI (Homo sapiens, UniProt Q96PU8)
T3 sequence: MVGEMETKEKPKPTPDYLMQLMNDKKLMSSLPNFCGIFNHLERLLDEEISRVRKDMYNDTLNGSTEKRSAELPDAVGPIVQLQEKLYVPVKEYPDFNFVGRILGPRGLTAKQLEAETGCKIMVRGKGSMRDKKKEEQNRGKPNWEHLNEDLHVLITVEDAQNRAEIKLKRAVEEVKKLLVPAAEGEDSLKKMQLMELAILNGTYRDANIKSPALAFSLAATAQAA

FBP3(1-4), sequence (Q96I24 57-441): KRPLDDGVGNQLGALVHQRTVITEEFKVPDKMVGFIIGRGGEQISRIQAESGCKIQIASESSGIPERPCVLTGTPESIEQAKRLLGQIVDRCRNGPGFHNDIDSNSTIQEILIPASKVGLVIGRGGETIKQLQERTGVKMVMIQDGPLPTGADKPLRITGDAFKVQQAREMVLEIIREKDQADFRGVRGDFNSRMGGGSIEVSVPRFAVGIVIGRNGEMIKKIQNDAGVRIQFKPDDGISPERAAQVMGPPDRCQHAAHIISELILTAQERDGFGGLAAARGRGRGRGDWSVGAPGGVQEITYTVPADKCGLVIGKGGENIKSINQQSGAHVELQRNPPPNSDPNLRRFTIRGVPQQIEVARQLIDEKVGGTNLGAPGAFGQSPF
IGF2BP3(3-4), sequence (O00425 387-579): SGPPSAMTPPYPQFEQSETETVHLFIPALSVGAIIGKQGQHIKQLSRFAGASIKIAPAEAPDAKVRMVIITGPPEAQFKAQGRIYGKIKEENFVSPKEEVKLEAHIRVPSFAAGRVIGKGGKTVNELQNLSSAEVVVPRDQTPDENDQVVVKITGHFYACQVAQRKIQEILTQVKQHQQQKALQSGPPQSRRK

Sequence | binding signal (ADARB2(2)) [fluorescence intensity] | binding signal (FBP3(1-4)) [fluorescence intensity] | binding signal (IGF2BP3(3-4)) [fluorescence intensity] | binding signal (DGCR8) [fluorescence intensity] | binding signal (QKI) [fluorescence intensity]
UGAGGUAGUAGGUUGUAUGGUU | 59.45 ± 0.594 | 77.1 ± 5.85 | 96.125 ± 0.0778 | 110 ± 8.32 | 33.2 ± 5.98
UGAGGUAGUAGGUUGUAUAGUU | – | 38 ± 4.14 | 29.1 ± 0.552 | 38.6 ± 3.32 | 20.4 ± 2.35
AGAGGUAGUAGGUUGCAUAGUU | 23.8 ± 11.5 | 63.6 ± 6.09 | 64.5 ± 3.37 | 130 ± 1.15 | 33.1 ± 1.25
UGAGGUAGUAGGUUGUGUGGUU | 85.94 ± 0.24 | 107 ± 3.19 | 169 ± 5.85 | 212.8 ± 0.537 | 66.4 ± 1.27
CAGUGCAAUGAUGAAAGGGCAU | 32.5 ± 3.78 | 52.55 ± 0.495 | 53.6 ± 2.39 | 102 ± 2.74 | 37.7 ± 8.53
